Sampled rows, rich in hits. Any-hit rate of the full collection: about 3.7%.
tim10-1 inh: growth inhibitors of tim10-1 mutant yeast; S. cerevisiae tim10-1 ts strain growth, BacTiter-Glo, 24 h; inhibition, % at 20 µM; 330,000 compounds, 2.2% hits; AID 463190;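 active means inhibition of at least 40%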;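 further: mutant grown at 25 °C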
PfHsp90 set2: inhibits growth of yeast expressing Plasmodium falciparum Hsp90 | S. cerevisiae expressing PfHsp90, BacTiter-Glo ATP, 48 h; yeast lacking PDR1 and PDR3 efflux regulators | inhibition, % at 9.4 µM | 310,000 compounds, 0.32% hits;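 active means every replicate shows inhibition above about 80%, whatever the replicate mean, limit read from the data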
TIM10 inh: growth inhibitors of TIM10 yeast strain. AID 463195. S. cerevisiae TIM10 strain growth, BacTiter-Glo luminescence, 24 h. 330,000 compounds, 1.4% hits. inhibition, % at 10 µM;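 active means inhibition of 40% or more at the single tested concentration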;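 further: wild-type TIM10 isogenic control strain grown at permissive 25 °C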
tim23-1 inh: inhibits growth of tim23-1 mutant yeast | S. cerevisiae tim23-1 growth, BacTiter-Glo luminescence, 24 h | inhibition, % at 20 µM | 330,000 compounds, 1.3% hits | AID 463212;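 active means growth inhibition of the mutant yeast at or above 50%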;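 further: temperature-sensitive mutant grown at 25 °C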
Rce1 inh: inhibitors of yeast Ras-converting enzyme; Q03530; yeast membranes, quenched prenylated peptide cleavage fluorescence; calls only; 290,000 compounds, 0.27% hits;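 active means fall in fluorescence gain of 50% or more versus controls, with final raw signal at or below 3038400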
Target sequence (Q03530 whole entry, looked up): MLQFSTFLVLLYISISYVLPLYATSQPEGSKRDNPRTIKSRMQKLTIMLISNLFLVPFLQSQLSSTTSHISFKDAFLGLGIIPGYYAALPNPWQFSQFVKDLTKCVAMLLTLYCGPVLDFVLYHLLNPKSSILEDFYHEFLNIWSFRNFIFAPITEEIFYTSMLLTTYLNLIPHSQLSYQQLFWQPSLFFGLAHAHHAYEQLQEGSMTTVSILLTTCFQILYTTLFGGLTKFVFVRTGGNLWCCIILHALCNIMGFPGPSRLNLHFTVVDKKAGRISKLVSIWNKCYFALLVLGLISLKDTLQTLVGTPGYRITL
tim10-1 confirm: confirmation of tim10-1 mutant yeast growth inhibitors. shares compounds with tim10-1 inh. S. cerevisiae tim10-1 ts strain growth, BacTiter-Glo, 24 h. inhibition, % at 20 µM. 7,400 compounds, 56% hits. AID 463213;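 active means inhibition of yeast growth at or above a set limit in either of two repeat tests at 20 µM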;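 further: tim10-1 mutant grown at permissive 25 °C to find synthetic lethal compounds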
tim10 confirm: confirmation of TIM10 yeast growth inhibitors; inhibition, % at 10 µM; 4,600 compounds, 63% hits; S. cerevisiae tim10 strain growth, BacTiter-Glo luminescence, 24 h; shares compounds with TIM10 inh; AID 463215;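 active means inhibition of yeast growth at or above a set limit in either of two replicates at 10 µM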; further: this counterscreen used the strain with wild-type TIM10
tim23-1 confirm: tim23-1 yeast growth inhibition, confirmed; shares compounds with tim23-1 inh; S. cerevisiae tim23-1 growth, BacTiter-Glo luminescence, 24 h; inhibition, % at 20 µM; 4,400 compounds, 83% hits; AID 463218;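 active means inhibition above about 39% in either of two replicate wells at 20 µM, limit read from the data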;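 further: temperature-sensitive tim23-1 mutant grown at 25 °C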
Numbers stand for hits; i = inactive; nt = no result given; + = active, no number.

SMILES	tim10-1 inh	PfHsp90 set2	TIM10 inh	tim23-1 inh	Rce1 inh	tim10-1 confirm	tim10 confirm	tim23-1 confirm
CC(C)(C)C(=O)OC/C(N)=N/OC(=O)c1ccc(Cl)cc1	60	i	44	76	i	47	68	73
O=C(NC(=S)Nc1cccc(C(F)(F)F)c1)c1ccc2nonc2c1	51	nt	i	56	i	i	nt	63
CC(=O)NN1C(=O)/C(=C\c2ccc(O)cc2)SC1=S	i	i	i	i	i	nt	nt	nt
Cc1ccc(SCC(=O)OCn2nnc3ccccc3c2=O)cc1C	42	i	i	67	i	i	nt	51
CCOc1ccc(CNC(=O)Cn2nc(C)n3nc(-c4ccccc4)cc3c2=O)cc1	i	i	i	i	i	nt	nt	nt
CCc1c(O)cc2n(c1=O)-c1ccc(Cl)cc1C2(C)C	44	i	42	52	nt	34	i	49
O=C(OCn1ncc(Br)c(Br)c1=O)c1ccccc1Cl	58.3	90.5	77.1	73.0	i	50.0	i	i
O=C(Nc1ccccc1N1CCOCC1)c1ccc([N+](=O)[O-])s1	66	103	61	i	nt	72	84	nt
O=C(Oc1ccc(Cl)c2cccnc12)c1cccc([N+](=O)[O-])c1	i	i	i	i	i	nt	nt	nt
CCCCCCCCCn1c2c(c(=N)c3c1CCC3)CCC2	64	i	48	67	i	60	50	83
Cc1ccc2occ(C(=O)c3ccco3)c(=O)c2c1	42.0	i	49.4	70.9	i	i	i	51.1
O=C(c1cccc(S(=O)(=O)Nc2ccc(F)cc2)c1)N1CCC1	i	i	i	i	nt	nt	nt	nt
FC(F)(F)c1cccc(NC(=S)Nc2ccc(Cl)c(Cl)c2)c1	73	i	76	86	i	82	73	90
C/C(CCc1ccco1)=N\NC(=O)CNc1cccc2ccccc12	i	nt	i	i	i	nt	nt	nt
O=C(NCCc1nnc2ccc(N3CCCC3)nn12)c1ccccc1	i	i	i	i	i	nt	nt	nt
COC(=O)c1sccc1NS(=O)(=O)c1ccccc1[N+](=O)[O-]	i	i	i	i	nt	nt	nt	nt
CC(=O)Nc1ccc(/C=C2\CCc3ccccc3C2=O)cc1	i	i	41.0	61.4	i	nt	36.3	46.0
CC(C)(C)C(=O)O/N=C(\N)COc1cccc(Cl)c1	40	i	67	80	i	i	74	69
CC1(S(=O)(=O)O)CC(=O)c2ccccc2C1=O (configuration not stated)	41.1	i	i	66.8	i	i	nt	62.6
N/C(=N\OC(=O)CCCc1ccccc1)c1cccnc1	i	i	i	i	i	nt	nt	nt
Cc1ccc(C(=O)Nc2cccc3[nH]c(C(F)(F)F)nc23)cc1	i	i	i	i	i	nt	nt	nt
O=C(NCCN1CCN(c2cccc(Cl)c2)CC1)c1ccc(CSc2nc3ccncc3[nH]2)cc1	i	i	i	i	i	nt	nt	nt
COc1ccc(/C=N/n2c(C3CCCCC3)n[nH]c2=S)c(OC)c1	40.5	i	i	58.3	i	i	nt	48.4
Cc1c(Cl)cccc1NC(=O)CNC(=O)Cc1c[nH]c2ccccc12	i	nt	i	i	nt	nt	nt	nt
CCN1CCN(C(=O)C2CCN(S(=O)(=O)c3ccc(SC)cc3)CC2)CC1	i	i	i	i	i	nt	nt	nt
SMILES	tim10-1 inh	PfHsp90 set2	TIM10 inh	tim23-1 inh	Rce1 inh	tim10-1 confirm	tim10 confirm	tim23-1 confirm
CN1CCN(C2=C(Cl)C(=O)C(c3cnc(N4CCCCC4)s3)=C(Cl)C2=O)CC1	72	nt	45	i	i	60	44	nt
CCOC(=O)C1=C(C)N(C)C(=S)N(C)C1c1ccc(OC)cc1 (configuration not stated)	i	nt	i	i	i	nt	nt	nt
CCC(=O)N1CCc2cc(S(=O)(=O)N3CCN(c4ccccc4Cl)CC3)ccc21	i	i	i	i	i	nt	nt	nt
CN1CCN(c2ccccc2NC(=O)c2ccc(-c3ccc(Br)cc3)o2)CC1	56	i	i	i	i	46	nt	i
COc1ccc(C2CC2/C(C)=N/OC(=O)c2cccs2)cc1 (configuration not stated)	66	i	65	78	i	45	86	81
Cc1cc(C)c2c(CN3CCN(Cc4ccc5c(c4)OCO5)CC3)cc(=O)oc2c1C	i	i	i	i	i	nt	nt	nt
CC1=NN(c2nc3ccccc3[nH]2)C(=O)/C1=C/N(C)C	59.3	80.7	i	59.0	i	+	nt	59.0
O=C(c1cccs1)N1CCN(c2cc(Cl)ccc2Cl)CC1	i	i	i	i	i	nt	nt	i
N/C(Cc1ccc([N+](=O)[O-])cc1)=N\OC(=O)c1ccc([N+](=O)[O-])cc1	59	i	84	67	i	74	86	84
Cc1ccc(C2=NOC(=O)/C2=C\c2ccc(C)o2)cc1	59	i	45	79	i	39	39	80
O=C(NCCC1=CCCCC1)c1c(O)nc2sccn2c1=O	42	nt	i	75	i	i	nt	62
CC(=O)c1cccc(CN2CCN(CCC(C)C)C(CCO)C2)c1 (configuration not stated)	i	i	i	i	i	nt	nt	nt
C/C(=N\Nc1ccc(S(=O)(=O)N2CCCCC2)cn1)c1ccc(O)cc1	i	nt	i	i	nt	nt	nt	nt
COc1cc(/C=C2\C(C)=C(C#N)c3nc(N)c(C#N)c(C)c32)ccc1OCC(=O)O	i	i	43.6	61.4	i	nt	31.1	48.3
CC(=O)c1ccc(COC(=O)Cc2ccc([N+](=O)[O-])cc2)cc1	i	i	i	i	i	nt	nt	nt
N/C(Cc1ccc([N+](=O)[O-])cc1)=N\OC(=O)c1cccc(Br)c1	70	i	95	91	i	43	95	86
Cc1cc2n(n1)C(c1ccc(O)cc1)Nc1ccccc1-2 (configuration not stated)	54	i	55	50	i	46	48	54
COc1ccc(/C(N)=N/OC(=O)c2ccc3c(c2)OCO3)cc1OC	69.1	i	47.0	59.5	i	75.0	46.1	56.1
CC1(C)C(=O)N(CCN2CCC(C(=O)c3ccc(F)cc3)CC2)c2ccccc21	i	i	i	i	nt	nt	nt	nt
N#C/C(=C\c1c[nH]c2ccccc12)C(=O)NC1CC1	i	i	i	i	i	nt	nt	nt
CCCCCn1nc(C(=O)N(CCOC)c2c(N)n(CCCC)c(=O)[nH]c2=O)c2ccccc2c1=O	i	i	i	i	i	nt	nt	nt
Cc1cccc(-c2nc(CN3CCN(Cc4cccc(F)c4)CC3)c(C)o2)c1	i	i	i	i	i	nt	nt	nt
CC1=NOC(=O)/C1=C/c1ccc(-c2ccc(Cl)cc2)o1	44	105	65	65	nt	i	69	i

High-throughput results (PubChem BioAssay)
